# Laboratory results: PubChem BioAssay AID1259418 (Broad Institute, 2018)
# Among all 3,400 compounds or so, about 840 (25%) were called active. About 11% were inconclusive and are not listed.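 How the source made its calls: active means fitted half-maximal concentration of signal decrease at or below twice the sample's top tested concentration; inconclusive means flat curve between -70 and -30 percent, or poor fit; inactive means flat within 30 percent, signal rise, or potency above limit.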 Not all results are given here. Results with a measured potency or affinity are listed apart.
# Experiment: T. gondii growth inhibition with IFN-gamma, dose response, cell-based, ME49Luc, HeLa, luciferase, 72 h (AID 1259418)
# Conditions: T. gondii ME49Luc in IFN-y HeLa, stronger effect = lower value, -100% = high-dose IFN-γ control wells; at 19.5 µM unless noted
row,Structure (SMILES),max activity
1,COCCC(=O)c1cc2c(s1)CCN2Cc1cccnc1,26.4% (inactive)
2,COc1cccc(CNC(=O)N2CCc3nc(-c4ccccc4)sc3C2)c1,-15% [at 5 µM] (inactive)
3,Cc1ccccc1S(=O)(=O)N1CCCCN2[C@H](CO)[C@H](c3ccc(C#CCN(C)C)cc3)[C@H]2C1,23.7% (inactive)
4,Cc1ccccc1S(=O)(=O)N1CCCCN2[C@H](CO)[C@H](c3ccc(C#CCN(C)C)cc3)[C@@H]2C1,-17.9% (inactive)
5,Cc1cccc(N2CCN(c3nc(-c4ccc(Cl)cc4)nc4ccccc34)CC2)c1C,10.6% (inactive)
6,c1cc(-c2nccn2CCn2ccnc2)ccn1,11.4% (inactive)
7,COc1cccc(CNc2nc(-c3ccc(Cl)cc3)nc3ccccc23)c1,-22% [at 1.35 µM] (inactive)
8,OC[C@@H]1Nc2ccc(-c3cccc(F)c3)cc2[C@H]2[C@@H]1CCN2Cc1ccc(F)cc1,42.2% [at 10 µM] (inactive)
9,O=S(=O)(c1cccc(F)c1)N1CC[C@@H]2[C@H]1c1cc(Br)ccc1N[C@@H]2CO,35.2% [at 10 µM] (inactive)
10,Cc1ccc(-c2csc(-c3cccn3CC(=O)N3CCC4(CC3)OCCO4)n2)cc1,11.8% [at 5 µM] (inactive)
11,Cc1oc(-c2ccccc2)nc1Cn1nnc(-c2nc(-c3ccc(F)c(Cl)c3)no2)c1C,-12.6% [at 1.35 µM] (inactive)
12,O=C(COc1ccccc1)N1CCC2(CC1)Nc1cc(F)ccc1-n1cccc12,10.6% [at 5 µM] (inactive)
13,CCOc1ccc(-c2nc(CN3CCN(C(=O)Nc4ccccc4C(=O)OC)CC3)c(C)o2)cc1,6.24% [at 0.16 µM] (inactive)
14,COc1cc(CCC(=O)N2CCC3(CC2)Nc2ccc(C)c(C)c2-n2cccc23)cc(OC)c1OC,-12.8% [at 2.6 µM] (inactive)
15,O=C(c1ccc(F)cc1)N1CCC2(CC1)Nc1ccc(Cl)cc1-n1cccc12,13.8% [at 0.68 µM] (inactive)
16,O=C(c1ccccc1F)N1CCC2(CC1)Nc1ccc(Cl)cc1-n1cccc12,-6.53% [at 0.35 µM] (inactive)
17,COc1ccc(-c2nc(NCCc3ccc(SC)cc3)c3ccccc3n2)cc1,-32.9% (inactive)
18,CCOC(=O)CSC1=Nc2ccccc2C2=NC(CC(=O)NCc3ccc(F)cc3)C(=O)N12 (centres undefined),17.3% (inactive)
19,CS(=O)(=O)N1CC(=O)N2[C@H](CO)[C@H](c3ccc(C#CCC4CCCC4)cc3)[C@@H]2C1,13.6% [at 10 µM] (inactive)
20,CS(=O)(=O)N1CC(=O)N2[C@H](CO)[C@@H](c3ccc(C#CCC4CCCC4)cc3)[C@H]2C1,29.5% [at 11 µM] (inactive)
21,CS(=O)(=O)N1CC(=O)N2[C@@H](CO)[C@H](c3ccc(C#Cc4ccc(F)cc4)cc3)[C@@H]2C1,11.8% [at 10 µM] (inactive)
22,CC(C)C#Cc1ccc([C@H]2[C@@H](CO)N3C(=O)CN(S(=O)(=O)c4ccccc4)C[C@H]23)cc1,-8.27% [at 10 µM] (inactive)
23,CC(C)C#Cc1ccc([C@H]2[C@@H](CO)N3C(=O)CN(S(=O)(=O)c4ccccc4)C[C@@H]23)cc1,19.2% [at 10 µM] (inactive)
24,CS(=O)(=O)N1CC(=O)N2[C@H](CO)[C@@H](c3ccc(Br)cc3)[C@H]2C1,27.1% (inactive)
